High-throughput results from PubChem BioAssay.
L3MBTL1 inh: L3MBTL1 (human) inhibition | Q9Y468 | 0.66% of 230,000 active | AlphaScreen L3MBTL1–H3K9me1 peptide binding | AID 485360 | Potency, µM (doses to about 57.1 µM), for inactives: at the highest dose activity, negative = inhibition, most hits filed as inhibitors; note: potency is the fitted concentration of half-maximal effect; % is set by controls: 0 for no effect and ±100 for the full control effect; nearly all actives have a fitted effect of over 60% in size
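AlphaScreen assay: L3MBTL1 (50 nM final) was preincubated 30 min at room temperature with biotinylated H3(1-15)K9me1 peptide (75 nM final), then 30 min with library compounds; streptavidin donor and nickel chelate acceptor beads (10 ug/mL final) added, 30 min dark.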
POLI inh: blocks human DNA polymerase iota activity; Potency, µM (top dose mostly 115 µM), inactives show at the highest dose activity, negative = inhibition, most hits filed as inhibitors; Pol iota fluorescent replication assay, 10 min; 1% of 390,000 active; Q9UNA4; note: potency is the fitted concentration of half-maximal effect
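Pol iota at 10 nM preincubated 15 min with compounds at room temperature; reaction started with fluorescent substrate, 50 nM final. Fluorescence read kinetically at 0 and 10 min; buffer-only wells as negative control.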
Pol eta inh-1: inhibitors of human DNA polymerase eta. Potency, µM (series often up to 114 µM), for the others: at the top dose activity change, negative = inhibition, usual class: inhibitors. AID 588591. Q9Y253. recombinant Pol eta, fluorescent DNA replication assay. 1.2% of 390,000 active; note: potency is the fitted concentration of half-maximal effect; % is set by controls: 0 for no effect and ±100 for the full control effect
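Pol eta (10 nM) was preincubated with compounds for 15 min at room temperature, after which fluorescent replication substrate (50 nM final) was added to start the reaction. Fluorescence was read kinetically at 0 and 10 min.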
APE1 inh: inhibitors of human APE1 endonuclease; AID 2517; recombinant APE1, TAMRA/BHQ-2 abasic DNA cleavage fluorescence; Potency, µM (titrated, usually from 65.8 µM), inactives show at the top dose activity change, negative = inhibition, hits mostly inhibitors; P27695; 0.35% of 350,000 active;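 note: potency is the fitted concentration of half-maximal effect; plate controls were vehicle for no effect and reference inhibitor for full effect; nearly all actives have a fitted effect of over 55% in size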
Target sequence (P27695 whole entry, looked up): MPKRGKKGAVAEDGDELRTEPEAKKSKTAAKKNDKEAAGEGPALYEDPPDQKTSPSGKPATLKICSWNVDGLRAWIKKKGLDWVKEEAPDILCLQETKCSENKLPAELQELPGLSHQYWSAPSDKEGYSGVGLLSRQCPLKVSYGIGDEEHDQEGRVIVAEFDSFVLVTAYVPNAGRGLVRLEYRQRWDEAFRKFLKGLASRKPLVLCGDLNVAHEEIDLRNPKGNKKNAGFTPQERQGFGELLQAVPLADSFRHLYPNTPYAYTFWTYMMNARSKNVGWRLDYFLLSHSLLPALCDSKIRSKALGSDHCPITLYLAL
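Readout is kinetic fluorescence (ex 525, em 598 nm) from cleavage of 50 nM TAMRA/BHQ-2 THF abasic duplex by 0.75 nM APE1, compound added 15 min beforehand at RT.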
POLB inh: blocks human DNA polymerase beta activity. AID 485314. Pol beta primer extension/strand displacement, fluorescence kinetic. 1.3% of 340,000 active. Potency, µM (titrated, usually from 114 µM), for inactives: top-dose activity change, negative = inhibition, most hits filed as inhibitors. P06746; note: potency is the fitted concentration of half-maximal effect; % is set by controls: 0 for no effect and ±100 for the full control effect
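Curves were derived by four-parameter Hill fits of normalized qHTS data. The kinetic fluorescent primer-extension read was taken at 0 and 10 min after 50 nM substrate, following a 15 min room-temperature preincubation of 10 nM enzyme with compounds.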
Pol kappa inh-1: blocks human DNA polymerase kappa activity; purified Pol kappa, fluorescent DNA synthesis assay, 10 min; 0.53% of 400,000 active; Q9UBT6; AID 588579; Potency, µM (highest dose often 107 µM), for the others: top-dose activity, negative = inhibition, usual class: inhibitors; note: potency is the fitted concentration of half-maximal effect; % is set by controls: 0 for no effect and ±100 for the full control effect
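10 nM Pol kappa was preincubated with compounds for 15 min at room temperature. Reaction started with 50 nM (final) substrate. Fluorescence read kinetically at 0 and 10 min.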
BAZ2B confirm: inhibits human BAZ2B bromodomain, hit validation | shares compounds with Pol kappa inh-1 | AID 588809 | Potency, µM, actives largely listed as inhibitors | 100% of 25 active | AlphaScreen BAZ2B / biotin-H3K14Ac peptide displacement; calls by dose curve
AlphaScreen ctr: counter-screen for BAZ2B inhibitors: AlphaScreen signal interference. AID 588859. Potency, µM (titrated, usually from 57.1 µM), for the others: at the top dose activity change, negative = inhibition, hits mostly inhibitors. shares compounds with Pol kappa inh-1. 25 tested, under 10 active. AlphaScreen biotin-His6 peptide bead counterscreen, signal decrease;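 active = clear concentration-dependent signal drop in the bead assay lacking the target, so a primary-screen artifact; inconclusive = weak, partial or single-dose response; inactive = no response, so a real primary hit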
PGK validate: validation of Trypanosoma brucei phosphoglycerate kinase inhibitors; 79% of 500 active; shares compounds with Pol kappa inh-1; TbPGK coupled GAPDH assay, Kinase-Glo luminescence; Potency, µM (highest dose often 57.5 µM), inactives show at the highest dose activity change, negative = inhibition, usual class: inhibitors; note: potency is the fitted concentration of half-maximal effect; % is set by controls: 0 for no effect and ±100 for the full control effect; nearly all actives have a fitted effect of over 65% in size
Target sequence (P07378 whole entry, looked up): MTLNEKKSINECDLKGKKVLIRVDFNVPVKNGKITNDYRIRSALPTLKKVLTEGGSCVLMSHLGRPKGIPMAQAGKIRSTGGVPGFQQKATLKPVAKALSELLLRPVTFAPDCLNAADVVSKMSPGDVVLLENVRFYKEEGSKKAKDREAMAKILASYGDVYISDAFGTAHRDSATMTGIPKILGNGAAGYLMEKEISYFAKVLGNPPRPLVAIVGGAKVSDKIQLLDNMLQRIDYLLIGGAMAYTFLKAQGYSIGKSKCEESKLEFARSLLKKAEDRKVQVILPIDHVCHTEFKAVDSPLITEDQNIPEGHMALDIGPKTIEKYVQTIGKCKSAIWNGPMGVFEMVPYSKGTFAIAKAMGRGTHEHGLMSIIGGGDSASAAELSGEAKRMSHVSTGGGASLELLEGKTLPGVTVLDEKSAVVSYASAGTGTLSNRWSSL
POLI cherry-pick: Inhibitors of human DNA polymerase iota, confirmation. shares compounds with Pol kappa inh-1. Pol iota primer extension, TAMRA/BHQ fluorescence. Potency, µM, most hits filed as inhibitors. 77% of 1,500 active; note: potency is the fitted concentration of half-maximal effect
Pol kappa inh-2: Pol kappa (human) inhibition, cherry-pick confirmation; purified Pol-kappa, fluorescent strand-displacement substrate; 76% of 920 active; shares compounds with Pol eta inh-1; Potency, µM, usual class: inhibitors; note: potency is the fitted concentration of half-maximal effect
Pol eta inh-2: Pol eta (human) inhibition, cherry-pick confirmation | shares compounds with Pol eta inh-1 | Pol eta primer extension, TAMRA/BHQ fluorescence, 10 min | Potency, µM, most hits filed as inhibitors | 64% of 2,600 active; note: potency is the fitted concentration of half-maximal effect
* = called active by the depositor; u = inconclusive; x = no result shown; [ ] = another dose, or the depositor's remark. An excerpt weighted towards active compounds, which were near 2.5% of everything screened. Unless noted, calls come from the whole dose curve; as a rule, active = well fitted curve in the direction sought with a large enough effect; inconclusive = small, poorly fitted or top-dose-only effect, or another doubt; inactive = no such curve, though single readings can be large; an effect the other way counts as inactive or inconclusive.

SMILES	L3MBTL1 inh	POLI inh	Pol eta inh-1	APE1 inh	POLB inh	Pol kappa inh-1	POLI cherry-pick	Pol eta inh-2	others
Cc1ccc(Cn2ccc(NC(=O)c3cc(-c4ccco4)on3)n2)cc1	-5%	-18%[58.9 µM]	-16%	u	14%	-19%	x	x
CCOC(=O)Cn1c(-c2ccccc2)ccc(C#N)c1=O	29%	110%	-12%	1%	8%	-1%	x	x
CNc1ccc2nc3ccccc3[n+](C)c2c1	x	35µM*	50µM*	21µM*	28µM*	20µM*	75*	67*	Pol kappa inh-2=19*
O=C(CSc1nc(-c2ccc(F)cc2)nc2c1Cc1ccccc1O2)Nc1cccc(C(=O)O)c1	u	5.6µM*	10µM*	3µM*	2.8µM*	8.9µM*	3.4*	76*	BAZ2B confirm=28*;AlphaScreen ctr=-25%;PGK validate=1.6µM*
O=C1NC(=O)C(=Cc2ccco2)C(=O)N1	x	u	8.9µM*	x	x	40µM*	67*	30*	PGK validate=3.7µM*;Pol kappa inh-2=21*
N#CC(C#N)=Cc1ccc([N+](=O)[O-])c(O)c1	x	u	u	-3%	u	u	x	x
O=[N+]([O-])c1ccccc1-c1ccccc1	x	x	x	2%	x	x	x	x
C=C1C(=O)O[C@@H]2C[C@@H](C)[C@@H]3C=CC(=O)[C@@]3(C)[C@@H](OC(=O)CC(=O)O[C@H]3[C@@H]4C(=C)C(=O)O[C@@H]4C[C@@H](C)[C@@H]4C=CC(=O)[C@]43C)[C@H]12	x	4.5µM*	7.9µM*	-11%	20µM*	35µM*	19*	17*
Cc1cc(/C=C2\C(=O)NC(=O)N(c3ccc(Cl)cc3)C2=O)c(C)n1-c1sc2c(c1C#N)CCCC2	-17%	10µM*	20µM*	-5%	u	79µM*	75*	30*	Pol kappa inh-2=75*
CC(C)(OO)c1ccccc1	x	x	x	6%	x	x	x	x
Cc1ccc(N2C(=O)NC(=O)/C(=C\C=C\c3ccco3)C2=O)cc1C	u	10µM*	22µM*	5%	40µM*	25µM*	x	60*
O=C(O)Cn1cc(/C=C2\C(=O)NC(=O)N(c3ccc(Cl)cc3)C2=O)c2ccccc21	x	u	u	-26%	2%	-10%	x	x
CN1/C(=C\C=Nc2ccccc2)C(C)(C)c2ccccc21	-5%	u	-3%	u	5%	-8%	x	x
CN1CC[C@@]2(C)c3cc(O)ccc3N(C)[C@@H]12	x	10µM*	u	-9%	x	-4%	60*	u
CCC(C=C[C@@H]1OC(=O)C=C[C@H]1C)=C[C@H](C)CC=CC(C)=C[C@@H](C)C(=O)[C@@H](C)[C@H](O)[C@@H](C)CC(C)=CC(=O)O	x	x	x	u	x	-7%[2.39 µM]	x	x
C=CCCl	x	x	x	2%	x	x	x	x
Cc1nc(NC(=O)c2ccccc2)sc1-c1csc(Nc2ccc(C(=O)O)cc2)n1	x	u	18µM*	15%	16%	-26%	42*	43*	BAZ2B confirm=28*;AlphaScreen ctr=-17%;Pol kappa inh-2=38*
C=Cc1cc(OC)c2c(c1)c(=O)oc1c2cc(OC)c2c(O)ccc(C3OC(C)C(O)C(C)(O)C3O)c21 (configuration not stated)	x	2.5µM*	1.4µM*	x	x	4µM*	4.7*	11*
CCN(CC)c1ccc(N=Cc2c(O)n(Cc3ccco3)c(=O)[nH]c2=O)cc1	1%	52%	-18%	1%	29%	-10%	x	x
COc1cc2c(ccc3c4cc(OC)c(OC)cc4c[n+](C)c23)cc1O	x	u	u	x	x	32µM*	19*	x
C=CCn1c(CSc2ccccc2[N+](=O)[O-])n[nH]c1=S	x	8.9µM*	13µM*	u	10µM*	50µM*	53*	24*
[O-][Cl+2]([O-])O	x	x	x	-2%	x	x	x	x
Cc1ccc(-n2c(C)cc(/C=C3/C(=O)NC(=O)N(C)C3=O)c2C)cc1	-4%	u	-3%	15%	5%	-10%	x	x
CCN1C(=O)/C(=C/c2ccc3c(c2)CCN3CCCCl)C(=O)NC1=S	u	14µM*	13µM*	-11%	28µM*	45µM*	67*	43*
O=C1NC(=O)C(=Cc2c(Cl)cccc2Cl)C(=O)N1	x	-1%	-3%	x	x	-21%	x	x
SMILES	L3MBTL1 inh	POLI inh	Pol eta inh-1	APE1 inh	POLB inh	Pol kappa inh-1	POLI cherry-pick	Pol eta inh-2	others
O=[N+]([O-])c1ccc(N2CCCC2)c(F)c1Br	-18%	u	-14%	5%	42%	-4%	x	x
CCN(CC)C(=O)c1ccc(NC(=O)c2cccc(C(F)(F)F)c2)cc1	-3%	28%	2%	0%	15%	-11%	x	x
COc1ccc(OC)c([C@@H](O)[C@H](C)N)c1	x	x	x	1%	x	x	x	x
Cc1ccc(N2C(=O)NC(=O)/C(=C/c3ccc(-c4ccc(C(=O)O)c(Cl)c4)o3)C2=O)cc1	x	20µM*	8.9µM*	u	14µM*	-91%	u	30*
Cc1cccc(NC(=O)Cn2cc(C(=O)C3CC3)c3ccccc32)c1C	x	u	-3%	20%	u	-10%	x	x
Cc1ccc2c(C)c3ccc4ccccc4c3c[n+]2c1	x	79µM*	u	x	x	40µM*	27*	x	Pol kappa inh-2=4.7*
O=C(c1cncc(Br)c1)N1CCN(S(=O)(=O)c2ccc3ccccc3c2)CC1	-5%	49%	-11%	17%	x	-6%	x	x
Cc1cccc(N2C(=O)/C(=C/c3ccc(CN(CCC#N)S(C)(=O)=O)o3)C(=O)NC2=S)c1	x	8.9µM*	6.3µM*	u	20µM*	22µM*	67*	u	Pol kappa inh-2=11*
COc1ccc2nc(NC(=O)c3nc(S(=O)(=O)Cc4cccc(C)c4)ncc3Cl)sc2c1	x	u	79µM*	x	32µM*	u	75*	u
CNC(=O)Oc1ccc2c(c1)[C@@]1(C)CCN(C)[C@@H]1N2C	x	x	x	-4%	x	-7%[19.4 µM]	x	x
CCOC(=O)c1ccc(N=Cc2c(O)n(-c3ccc(OC)cc3)c(=S)[nH]c2=O)cc1	14%	-1%	u	-3%	-5%	-25%	3.8*	x
